In the library only some 5.4% were active in any assay of this set; here they are far more common.
Exocytosis inh: lytic granule exocytosis inhibition; TALL-104 LAMP-1 surface exposure, flow cytometry; cells stimulated with thapsigargin and PMA; inhibition, % at 10 µM; hit rate 0.66% among 360,000;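 active means inhibition above about 55%, limit read from the data; inconclusive means no clear call, values can overlap the other calls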
JMJD2C inh: human JMJD2C demethylase inhibition. GST-JMJD2C(1-420) H3K9me3 demethylation, DELFIA europium. inhibition, % at 2.35 µM. Q9H3R0. hit rate 0.069% among 330,000;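 active means more than half of a compound's replicate wells show inhibition beyond 50%, single wells judged on their own value; inconclusive means some, but no more than half, of replicates pass 50% inhibition; inactive means no replicate passes 50% inhibition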;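 further: signal counts dimethyl H3K9 product captured on neutravidin plate; 0% = median of DMSO wells and 100% = 0.3 times that DMSO median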
Target sequence (Q9H3R0 1-420 limits assumed): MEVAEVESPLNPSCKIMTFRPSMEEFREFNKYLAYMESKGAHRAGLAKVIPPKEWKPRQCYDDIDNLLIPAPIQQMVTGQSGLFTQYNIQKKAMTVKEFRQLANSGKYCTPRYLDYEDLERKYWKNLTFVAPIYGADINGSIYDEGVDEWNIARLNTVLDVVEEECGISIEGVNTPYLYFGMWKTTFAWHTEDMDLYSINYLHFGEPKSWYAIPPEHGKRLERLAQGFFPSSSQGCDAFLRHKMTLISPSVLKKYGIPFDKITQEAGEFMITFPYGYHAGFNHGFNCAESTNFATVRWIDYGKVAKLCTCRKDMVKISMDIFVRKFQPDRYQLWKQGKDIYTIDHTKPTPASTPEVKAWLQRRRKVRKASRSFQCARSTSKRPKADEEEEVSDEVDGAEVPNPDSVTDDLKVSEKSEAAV
SMARCA2 activ: SMARCA2 function activation, primary screen; MG213 cells, MMTV-luciferase reporter, dexamethasone, overnight; activation, % at 9.1 µM; hit rate 1% among 370,000; AID 652017; in the data active means activation above about 7.8%;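 further: 0% = vehicle wells and 100% = reference activator wells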
MIN6 prolif: induces beta-cell replication in MIN6 cells. MIN6 cells proliferation, ATPlite luminescence, 48 h; cells starved in 0.2% serum; 100% = growth in 10% serum. proliferation, % at 10 µM. hit rate 0.29% among 330,000;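 active means compounds whose signal lies at least 3.5 SD above the mean of all wells on their plate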;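 further: 0% = DMSO-treated cells in low-serum medium and 100% = 10% serum control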
ALR H2O2 inh: blocks human ALR sulfhydryl oxidase activity; P55789; purified ALR, DTT oxidation, H2O2 HRP-luminol luminescence; inhibition, % (concentration not given with the values); hit rate 3.8% among 290,000;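 active means mean replicate inhibition above about 79%, with every replicate also reaching it, limit read from the data; inconclusive means only one of the two criteria met; inactive means mean below limit and not every replicate reaching it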
Target sequence (P55789 whole entry, looked up): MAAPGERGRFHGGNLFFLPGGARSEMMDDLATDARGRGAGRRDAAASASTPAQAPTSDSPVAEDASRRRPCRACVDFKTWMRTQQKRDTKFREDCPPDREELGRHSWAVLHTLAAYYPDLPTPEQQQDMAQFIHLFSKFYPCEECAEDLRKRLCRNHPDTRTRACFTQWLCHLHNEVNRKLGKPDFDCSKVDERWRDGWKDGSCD
PfM18AAP inh-1: PfM18AAP enzyme inhibition; recombinant PfM18AAP, H-Glu-NHMec fluorogenic cleavage; inhibition, % at 7.35 µM; hit rate 1.2% among 290,000;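 active means inhibition above the campaign mean inhibition over all tested compounds plus 3 SD, cut at about 28% in these data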;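 further: 0% = plate median of test compound wells and 100% = 2 mM ZnCl2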
PfM18AAP inh-2: confirmation of Plasmodium falciparum M18 aspartyl aminopeptidase inhibitors | inhibition, % at 7.35 µM | hit rate 28% among 2,400 | recombinant PfM18AAP, H-Glu-NHMec fluorogenic cleavage | shares compounds with PfM18AAP inh-1 | AID 2170;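 active means mean inhibition over replicate wells above the hit cutoff set for the earlier primary screen, cut at about 29% in these data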;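 further: 0% = median of test compound wells and 100% = 2 mM ZnCl2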
CTSL1 counter: Cathepsin L (human) inhibition, confirmation; purified cathepsin L1, Z-Leu-Arg-MCA fluorescence; shares compounds with PfM18AAP inh-1; 2,400 tested, under 10 active; inhibition, % at 5.96 µM; AID 2178;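 active means average inhibition across replicates above the hit cutoff set in the earlier primary screen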;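 further: 0% = median of test compound wells and 100% = Z-Phe-Ala-diazomethylketone 1 µM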
* = called active by the depositor; i = inactive; u = inconclusive; x = not tested or not shown.

SMILES	Exocytosis inh	JMJD2C inh	SMARCA2 activ	MIN6 prolif	ALR H2O2 inh	PfM18AAP inh-1	PfM18AAP inh-2	CTSL1 counter
O=C(O)c1ccc(-n2c(O)c(/C=C3\C=Nc4ccccc43)c(=O)[nH]c2=O)cc1	u	-1	1	-1	98*	48*	53*	-1
Cc1ccc(/C=C2\C(=O)NC(=S)N(c3ccccc3F)C2=O)s1	50	18	2	x	98*	-4	x	x
Cc1cc(/C=C2\C(=O)NC(=O)N(c3ccc(Br)cc3)C2=O)c(C)n1-c1cc(C(=O)O)cc(C(=O)O)c1	-3	3	0	1	57	35*	-2	-6
O=c1[nH]c(=O)n(-c2ccccc2)c(O)c1/C=C1/C(c2ccccc2)=Nc2ccccc21	3	6	-2	-4	-39	8	x	x
COc1cc(/C=C/C(=O)c2c(O)n(CCc3ccccc3)c(=O)[nH]c2=O)ccc1O	3	-6	0	0	97*	12	x	x
O=C(NCCN1CCC2(CC1)C(=O)NCN2c1ccccc1)c1ccc(F)cc1F	x	x	-4	x	x	x	x	x
CC(Cc1ccccc1)NC(=O)Cc1ccc(N(C)C)cc1 (stereo not given)	-4	14	-1	-2	99*	8	x	x
Cc1ccccc1CCC[C@H](CC1CCCCC1)CN(C)C(=O)Oc1ccccc1	x	x	-4	x	x	x	x	x
N/C(=N\N=C\c1ccc(O)cc1O)N[N+](=O)[O-]	0	19	2	-3	20	44*	65*	4
NC(=O)c1ccc(C(=O)Nc2ccc([As](=O)(O)O)cc2)cc1	x	6	3	3	-1	-4	x	x
O=C(NC1CCCCC1)N1Cc2ccc(Br)cc2-n2nncc2C1	x	x	-2	x	x	x	x	x
COC(=O)C1C(OC(=O)c2ccccc2)CC2CCC1[N+]2(C)C (stereo not given)	x	x	2	x	x	x	x	x
CC(C)N1C(=O)/C(=C/C=C/c2ccco2)C(=O)N(Cc2ccco2)C1=O	0	-15	-1	-6	98*	27	x	x
O=C1NC(=O)N(Cc2ccco2)C(=O)/C1=C/c1ccc(-c2cccc([N+](=O)[O-])c2)o1	30	19	x	-2	54	34*	-101	-6
S=P(Nn1cnnc1)(c1ccccc1)c1ccccc1	1	4	-2	2	1	44*	49*	-3
C=CCN1C(=O)NC(=O)/C(=C\c2ccc(-c3ccccc3[N+](=O)[O-])o2)C1=O	-2	-25	0	-4	98*	10	x	x
CC(C)(C)OC(=O)NCCCCC(N)[P+](=O)O (stereo not given)	x	x	-2	x	x	x	x	x
COc1cc(C)cc2oc(=O)c(CC(=O)N3C[C@H]4C[C@@H](C3)c3cccc(=O)n3C4)c(C)c12	-1	i	1	0	-5	-5	x	x
CCOc1ccc2nc(N=Nc3c(O)[nH]c(=O)[nH]c3=O)sc2c1	-2	3	-5	-3	9	0	x	x
O=C(O)c1cccc2c1NC(C(=O)O)C1CC(Sc3ccccc3[N+](=O)[O-])C(Cl)C21 (stereo not given)	-10	5	-2	x	18	20	x	x
Cc1[nH]c2ccccc2c1CN1CCCCC1	-2	x	-6	x	x	x	x	x
CC(C(=O)c1ccc(Cl)cc1Cl)n1cncn1 (stereo not given)	10	10	-1	-3	-5	65*	54*	-2
O=[N+]([O-])c1c(Cl)c(Cl)c(Cl)c(Cl)c1Cl	14	x	-4	x	x	x	x	x
O=c1[nH]c(=O)n(-c2cccc(F)c2)c(O)c1/C=C1\C=Nc2ccccc21	17	1	-3	-3	18	34*	45*	-1
CC1=C[C@@H]2c3cccc4[nH]cc(c34)C[C@H]2N(C)C1	-7	5	0	-2	-6	48*	-12	-1
SMILES	Exocytosis inh	JMJD2C inh	SMARCA2 activ	MIN6 prolif	ALR H2O2 inh	PfM18AAP inh-1	PfM18AAP inh-2	CTSL1 counter
CC[n+]1c(/C=C/N(C)c2ccccc2)sc2ccc(Cl)cc21	-2	14	-6	-4	x	36*	-47	3
O=C1CCC[C@@H]2C[C@@]3(C[C@@H]4CCN1[C@H]24)Nc1cc(Cl)ccc1NC3=NCc1ccccc1	3	x	1	x	x	x	x	x
O=C(OCC(=O)c1ccc([N+](=O)[O-])cc1)/C(=C\c1ccc(Cl)cc1)NC(=O)c1ccccc1	9	1	0	-2	-2	40*	4	12
CN1CC[C@@H]2CN[C@H](c3ccccc3Br)C[C@@H]21	x	x	0	x	x	x	x	x
COc1cc2c(c(OC)c1OC)-c1ccc(OC)c(=O)cc1C(N)CC2 (stereo not given)	-2	x	0	x	x	x	x	x
CSC(=Nc1ccccc1)c1c(O)n(C)c(=O)n(C)c1=O	-5	5	0	-2	-4	5	x	x
C=CCN1C(=O)NC(=O)/C(=C/c2cc3c4c(c2)CCCN4CCC3)C1=O	-4	14	-3	-1	99*	8	x	x
CCN(CC)c1ccc(N=Cc2c(O)[nH]c(=O)[nH]c2=O)cc1	7	-17	-1	-4	35	44*	-36	4
COc1ccc(C(=O)N/N=C/C23CC[C@@H](O)CC2(O)CC[C@@H]2[C@@H]3CCC3(C)C(C4=CC(=O)OC4)CCC23O)cc1 (stereo not given in full)	6	8	4	-4	x	2	x	x
COc1ccccc1/C=N/N=C(/N)N[N+](=O)[O-]	-4	1	5	1	0	10	x	x
CC/C(=N\Nc1ccccc1)c1c(O)n(-c2ccccc2)c(=O)[nH]c1=O	-3	x	4	-2	99*	10	x	x
CC(=O)c1ccc2c(c1)C1C(Cl)C(Sc3ccccc3[N+](=O)[O-])CC1C(C(=O)O)N2 (stereo not given)	-14	-1	-4	x	95*	-12	x	x
O=C(/C=C/c1ccccc1)c1c(O)n(CCc2ccccc2)c(=O)[nH]c1=O	0	-6	-3	-2	-12	1	x	x
O=C(NCCN1CCC2(CC1)C(=O)NCN2c1ccccc1)c1ccc(OC(F)(F)F)cc1	x	x	0	x	x	x	x	x
CC(=O)N1c2ccccc2C(c2ccccc2)=NCC1C(=O)NCc1ccccc1 (stereo not given)	x	x	-2	x	x	x	x	x
Cc1cc(O)c2c(C)c(CC(=O)N3C[C@H]4C[C@@H](C3)c3cccc(=O)n3C4)c(=O)oc2c1	2	10	2	-1	85*	2	x	x
O=C1/C(=C\c2cc3c(cc2Br)OCO3)N2CCC1CC2	1	5	x	-1	15	37*	-40	7
Cc1cc(Br)ccc1N1C(=O)CC(=O)NC1=O	2	6	2	-1	85*	-11	x	x
CCOc1ccc2nc(N=Nc3c(O)[nH]c(=S)[nH]c3=O)sc2c1	2	8	-2	-5	96*	10	x	x
O=C(CNC(=O)OCc1ccccc1)NC(Cc1ccccc1)P(=O)(Oc1ccccc1)Oc1ccccc1 (stereo not given)	x	x	-2	x	x	x	x	x
O=C(N/N=C/c1c(O)n(Cc2ccc(F)cc2)c(=O)[nH]c1=O)c1ccccc1O	4	17	-2	-1	97*	17	x	x
C=CCN1C(=O)NC(=O)/C(=C/c2cnc(SC)nc2)C1=O	1	-6	-1	0	18	7	x	x

Screening results: PubChem, several laboratories
